Bioassay records (PubChem)
Only a selection was taken, and hits are over-represented in it overall.
Pf Dd2 inh – qHTS Primary assay for Inhibitors of Plasmodium falciparum Dd2 growth in vitro | 4.3% of 120,000 active | P. falciparum Dd2 growth, SYBR Green, 72 h | Potency, µM (highest dose often 28.9 µM), inactives show top-dose activity, negative = inhibition, most hits filed as inhibitors | AID 1347417, 2020; active means well fitted inhibition curve with a large enough effect;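 further: plate controls were DMSO vehicle for no effect and reference drug for full effect; nearly all actives have a fitted effect of over 65% in size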
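Infected erythrocytes (Dd2, 0.3% parasitemia, 2.5% hematocrit final) are added to compound in RPMI-1640/Albumax II medium, grown 72 h at 37C in low oxygen, then lysed with saponin/Triton-X containing SYBR Green and read by fluorescence.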
Active calls of the source: *; i = inactive; ! = a repeat was not active; [ ] = dose if it differs, or a comment. Potency means the concentration at half of the fitted maximal effect.

SMILES	Pf Dd2 inh
CN(CC1CCOC1)S(=O)(=O)c1ccc(C(F)(F)F)cc1 (stereo not drawn)	39.4%[5.79 µM]
COc1cccc(CC(=O)N2CCC3(CC2)OC(=O)N(Cc2ncccn2)C3(C)c2ccccc2)c1 (stereo not drawn)	-4.3%
CCc1nc(-c2c3n(c(=O)n(CC(=O)Nc4cccc(Cl)c4)c2=O)CCCC3)no1	i
O=C(c1ccoc1)N1CCC(Cc2nc(-c3ccccc3)n[nH]2)C1 (stereo not drawn)	-15.5%
CN(C)Cc1nnc(C2CCN(C(=O)c3cn4cccnc4n3)CC2)n1C	7.9%
Cc1cccc(N2CCN(C(=O)c3ccc4c(c3)N(Cc3cccc(Cl)c3)C(=O)c3ccccc3S4=O)CC2)c1C (stereo not drawn)	-7.5%
CCN1C(=O)N(c2ccc(C(C)=O)cc2)S(=O)(=O)c2ccccc21	30.7%
O=C(NC[C@H]1OC[C@@H](NCc2ccccc2F)[C@@H]1O)c1cccs1	-13.6%[44.1 µM]
COc1ccc(C(=O)Nc2ccc3c(c2)CCCN3S(=O)(=O)c2ccc(C)cc2)cc1	i
CC1=C(c2ccc(F)cc2)S(=O)(=O)N=C1N1CCC(C(=O)NCCc2ccccc2)CC1	i
CCC(=O)Nc1cccc(C2OC(=O)N(Cc3ccc(C)cc3)C2C(=O)NCCOC)c1 (stereo not drawn)	i
CCn1c(C2CCCNC2)nn(CCn2cnc3c2c(=O)n(C)c(=O)n3C)c1=O (stereo not drawn)	12.6%
COc1cccc(CN2CCCN(Cc3ccncc3)C(c3ccccc3)CC(=O)NCC2)c1 (stereo not drawn)	1.41µM*
Cc1ccccc1Nc1c(-c2c[nH]c3ccccc23)nc2cccc(C)n12	19.8%
COCCOC1CCN(C(=O)C2(c3ccccc3)CC2)CC1	78.9%
Cc1ncoc1C(=O)N1CCC(c2noc(-c3cccnc3)n2)C1 (stereo not drawn)	48.8%[5.79 µM]
COc1cc(NC(=O)c2cc(C)nc3c2c(C)nn3-c2ccccc2Cl)cc(OC)c1	-28.2%
CCCC(=O)N1CCc2cc(OC)c(OC)cc2C1COc1ccccc1OC (stereo not drawn)	12.6µM*
COc1cc2c(cc1OC)C(C[C@H]1CN(C(=O)Cc3ccccc3)CC[C@H]1CC(=O)O)=NCC2	-5.0%
COc1ccc(-c2cc(N3CCC(NC(=O)c4ccc(F)cc4Cl)CC3)n[nH]2)cc1	i
Cc1cccc(OCC2(CNC(=O)N3CCOCC3)C[C@@H](O)[C@@H](O)C2)n1 (stereo partly drawn)	-8.4%[44.1 µM]
Cn1nc(C(=O)N2CC(N(C3CCOCC3)S(C)(=O)=O)C2)c2ccccc21	-16.1%
Cn1cc(CN2CCN(C(=O)Cc3ccccc3)CC2)ccc1=O	0.0%
CN1C[C@H](C(=O)Nc2ccncn2)C[C@H]1c1cccc(C(F)(F)F)c1	-5.0%[44.1 µM]
CCN(CC)c1cc(C)c2cc(NC(=O)/C=C/c3cc(OC)c(OC)c(OC)c3)ccc2n1	1.12µM*
SMILES	Pf Dd2 inh
O=C(Cc1ccccc1)Nc1ccc([C@@H](O)[C@H]2COCC(=O)N2Cc2ccc(C(F)(F)F)cc2)cc1	-13.6%
O[C@]1(c2ccccc2)CCN(Cc2ccco2)C[C@H]1N1CCCC1	0.631µM*
Cc1ccc(CC(=O)NCc2nnc3cc(-c4nc(C)no4)ccn23)cc1	i
CCOc1ccc(C(=O)NC(C)C(=O)N2CCN(c3ccccn3)CC2)cc1 (stereo not drawn)	i
CCc1ccc(CNC(=O)c2ccc3c(c2)nc2n3CCC(C)C2)cc1 (stereo not drawn)	13.2%
Cn1cc(S(=O)(=O)c2cccc(Cl)c2)c(=O)c2cc(F)c(N3CCCCC3)cc21	5.0%
Cc1noc(C)c1-c1cc(-c2cccc(N3CCOCC3)c2)cn2cncc12	6.31µM*
COC(=O)[C@@H](Cc1cccnc1)NC(=O)[C@H]1CN(S(=O)(=O)c2ccccc2)CCN1S(C)(=O)=O	-8.3%
Cc1ccc(C)c(N2CCN(C(=O)c3cccn4c(=O)c5ccccc5nc34)CC2)c1	12.6µM*
O=C(CSc1nc2c([nH]c3ccccc32)c(=O)n1-c1ccccc1)N1CCCCCC1	-23.0%
CCOc1ccc(CC(=O)N2CCC(Cc3nc(-c4ccc(OC)cc4)no3)CC2)cc1	8.91µM*
Cc1ccccc1CN1CC[C@@H]2OCC(=O)N(C(C)C)[C@H]2CC1	5.7%[44.1 µM]
COc1ccc(-n2cc(C(=O)Nc3cc(F)ccc3F)c3ccccc3c2=O)cc1	i
O=c1c2[nH]c3ccccc3c2nc(SCc2ccccc2F)n1-c1ccc(F)cc1	33.2%
CCCNC(=O)N1CCC(c2noc(COc3ccc(C)cc3)n2)CC1	8.91µM*
O=C(NCc1ccncc1)c1cc(-c2ccc(Cl)cc2Cl)c2cccn2n1	14.4%
CCOC(=O)c1c(C)oc2nc(C)nc(NC(C)c3ccccc3)c12 (stereo not drawn)	10µM*
Cn1cc(CNC(=O)C[C@@H]2C[C@H]3O[C@H](CNC(=O)N4CCOCC4)[C@@H](O)[C@H]3O2)cn1	-27.0%[44.1 µM]
C=C[C@H]1CN2CC[C@H]1C[C@@H]2CNC(=O)C(N)=O	-4.4%[44.1 µM]
Cc1cnc(C(=O)N[C@@H]2CN(Cc3ccccc3)C[C@H]2CO)cn1	-21.8%
Cc1noc(C)c1S(=O)(=O)N1CCC2(C1)C(=O)Nc1ccccc12 (stereo not drawn)	16.1%
Cc1cnc(C)c(-c2cc(O)c3c(c2)CN(C(=O)C2CCOC2)CCO3)n1 (stereo not drawn)	-15.7%
NC(=O)C1(c2nc(-c3ccncc3)nn2-c2ccc3c(c2)OCCO3)CC1	-13.8%
Cc1cccc(C)c1NC(=O)N1CCCC1c1nncn1C1CCCC1 (stereo not drawn)	-2.2%
CCOC(=O)c1c(C)oc2ncnc(NCCc3ccccc3)c12	-6.1%
SMILES	Pf Dd2 inh
CCCNC(=O)NCC1c2cc(OC)c(OC)cc2CCN1C(=O)NCC (stereo not drawn)	-18.3%
CCOc1ccc(C2c3c(oc4ccc(C)cc4c3=O)C(=O)N2CCCN(C)C)cc1OC (stereo not drawn)	-17.9%
CCOC(=O)c1cnc2c(ccc3ccccc32)c1Nc1ccc(OCC)cc1	18.4%
Cc1ccc(NC(=O)Cn2cnc3c(oc4ccccc43)c2=O)cc1	-17.7%[0.594 µM]
Cc1ccc(-c2cc(C(=O)Oc3ccccc3)c3cccc(C)c3n2)cc1	-10.3%
N#CC1CCN(C(=O)c2nc(-c3ccc(F)cc3)c3cnccn23)CC1	i
CCN1CC(CN(C)Cc2cn(-c3ccccc3C)nc2-c2ccc(OC)c(F)c2)CC1=O (stereo not drawn)	10µM*
Cc1ccc(CN2CC[C@H](c3nc4ccc(C(F)(F)F)cc4[nH]3)C2)cc1	11.2µM*
CN1C(=O)COC[C@@H]1[C@H](O)c1ccc(NC(=O)Nc2ccccc2)cc1	-16.7%[44.1 µM]
Cc1cc(C)n(-c2cccc(CN(C)C(=O)c3cc(C(C)C)no3)c2)n1	-21.7%
Cc1ccc2nc(C3CCN(Cc4cccc(-c5cccnc5)c4)CC3)[nH]c(=O)c2c1	8.91µM*!
COc1ccc(CN2CCc3nc(N4CCN(C)CC4)[nH]c(=O)c3CC2)c(OC)c1	36.8%[5.79 µM]
O=C(NCc1ccccn1)C1CCc2sc(C(=O)N3CCOCC3)cc2C1 (stereo not drawn)	4.5%
COc1ccccc1Cc1nc(-c2nnn3c2COC(c2ccc(C)cc2)C3)no1 (stereo not drawn)	7.94µM*
COc1ccc(CCNC(=O)CCCCn2c(=O)c3ccccc3n(CC(=O)Nc3ccccc3C)c2=O)cc1OC	-18.2%
Cc1ccc(-c2ncc(C(=O)Nc3ccc(F)c(F)c3)c(-c3ccncc3)n2)cc1	-21.7%
Cc1cccc(OCCc2noc(C3CCCNC3)n2)c1 (stereo not drawn)	5.01µM*
CC1=C[C@@H](CN2CCCCC2)[C@H](C(C)C)C[C@H]1Cc1nnc(-c2cncn2C)o1	7.94µM*
CCC(C)NC(=O)c1ccc2c(c1)N(Cc1ccccc1)C(=O)c1ccccc1S2(=O)=O (stereo not drawn)	3.16µM*
COc1ccc(C(=O)N2CCC3(CNc4ccccc4[S+](=O)([O-])N3)C2)cc1 (stereo not drawn)	-19.5%
